# Source: PubChem BioAssay (EPA / NIEHS)
# Records with an inconclusive call do not appear. Calls of active or inactive are those of the source. How the source made its calls, unless noted: active means hit-call score of the fitted dose curve at least 0.9, where 1 is the maximum; inactive means score below 0.9.
# Columns and labels:
# [1] = CCTE_Deisenroth_AIME_96WELL_CTox_Active: Cytotoxicity Assessment (CTOX) in CCTE's 96-well Estrogen Receptor Transactivation Assay with AIME metabolic competence (metabolism positive), Deisenroth Lab (AID 2284028; active means hit-call score of the fitted dose curve at least 0.9, where 1 is the maximum)
# In short: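 Chemicals (0.002–200 uM) were first incubated 2 h with alginate-immobilized phenobarbital/beta-naphthoflavone-induced male rat liver S9; conditioned medium then went onto VM7Luc4E2 cells for 24 h, with viability read by protease-substrate fluorescence, fitted bidirectionally.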
# [2] = CCTE_Deisenroth_AIME_96WELL_CTox_Inactive: Cytotoxicity Assessment (CTOX) in CCTE's 96-well Estrogen Receptor Transactivation Assay without AIME metabolic competence (metabolism negative), Deisenroth Lab (AID 2284029; active means hit-call score of the fitted dose curve at least 0.9, where 1 is the maximum)
# In short: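 Chemicals (0.002 - 200 uM, 10 points) incubated 2 h with alginate-water microspheres (no S9), then medium moved onto VM7Luc4E2 cells for 24 h. Viability by protease-substrate cleavage to fluorescent probe; bidirectional fitting.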
# [3] = UKN5_HCS_SBAD2_cell_viability: Viability Assessment in the University of Konstanz (UKN) Leist Lab Neurite Outgrowth Assay in human iPSC-derived immature Dorsal Root Ganglia Neurons (UKN5) (AID 2284056)
# In short: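 iPSC-derived immature peripheral neurons (SBAD2) seeded on Matrigel with CHIR99021, SU5402 and DAPT, dosed 1 h later for 24 h. Viability from Hoechst H-33342 and calcein-AM live staining, high-content imaging; bidirectional fit versus DMSO.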
# [4] = UKN5_HCS_SBAD2_neurite_outgrowth: University of Konstanz (UKN) Leist Lab Neurite Outgrowth Assay in human iPSC-derived immature Dorsal Root Ganglia Neurons (UKN5) (AID 2284070); conditions: actives raise or lower the signal
# In short: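 SBAD2 iPSC-derived immature peripheral neurons on Matrigel, 100.000 cells/cm2, medium with CHIR99021 (1.5 uM), SU5402 (5 uM), DAPT (5 uM); compound added 1 h post-seeding for 24 h. Calcein-AM neurite area by high-content imaging; Hoechst H-33342 viability; bidirectional fit vs DMSO.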
# [5] = UKN2_HCS_IMR90_neural_migration: University of Konstanz (UKN) Leist Lab Neural Crest Cell Migration Assay in human induced IMR90 Pluripotent Stem Cells (UKN2) (AID 2284204); conditions: actives raise or lower the signal
# In short: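 iPSC-derived IMR90 neural crest cells seeded around stoppers on PLO/laminin/fibronectin; migration started in N2-S medium with EGF/FGF, compounds added after 24 h for 24 h. Migration into cell-free area imaged after calcein-AM/Hoechst staining; bidirectional fit versus DMSO.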
# [6] = UKN4_HCS_LUHMES_neurite_outgrowth: University of Konstanz (UKN) Leist Lab Neurite Outgrowth Assay in human LUHMES cells (UKN4) (AID 2284206); conditions: actives raise or lower the signal
# In short: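 Human LUHMES neuronal precursors, differentiated 2 days then replated without cAMP and GDNF, exposed to compounds for 24 h. Neurite area imaged by high-content microscopy after calcein-AM live staining; Hoechst H-33342 for viability; bidirectional fit versus DMSO.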
# [7] = UKN4_HCS_LUHMES_cell_viability: Viability Assessment in the University of Konstanz (UKN) Leist Lab Neurite Outgrowth Assay in human LUHMES cells (UKN4) (AID 2284232)
# In short: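 LUHMES precursors differentiated 2 days, replated at 30000 cells/well without cAMP/GDNF, then compound-treated 24 h. Viability from Hoechst H-33342 and calcein-AM live staining (30 min) by high-content fluorescence imaging; bidirectional fit versus DMSO.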
# [8] = UKN2_HCS_IMR90_cell_viability: Viability Assessment in the University of Konstanz (UKN) Leist Lab Neural Crest Cell Migration Assay in human induced IMR90 Pluripotent Stem Cells (UKN2) (AID 2284233);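 further: viability of neural crest cells differentiated from IMR90 iPSC measured by calcein-AM fluorescence imaging; cells exposed to compound for 24 h after a 24 h migration phase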
# In short: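 Neural crest cells derived from IMR90 iPSC migrate into a stopper-free zone for 24 h in EGF/FGF medium, then are exposed to compound for 24 h. Viability assessed by calcein-AM and Hoechst staining with high-content imaging, fitted bidirectionally versus DMSO.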
# [9] = tested on: Brachyury (BRA) Protein Expression, Deisenroth Lab, TBXT (gene 6862); experiment: CCTE_Deisenroth_DEVTOX-GLR_legacy_Bra: (Legacy) CCTE's DevTox GLR-Endo Assay Evaluation of Brachyury (BRA) Protein Expression, Deisenroth Lab (AID 2284329)
# In short: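 RUES2-GLR human pluripotent cells are differentiated for 48 h and receive two chemical exposures 24 h apart, at 10 concentrations from 1 nM to 200 uM. Cells are fixed, nuclei stained and imaged. Bra+ cells are those with mean Bra intensity over 5x BMAD above the pluripotent control median, expressed as a percentage of cell count, after subtracting the 0.2% DMSO control median.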
# [10] = CCTE_Deisenroth_DEVTOX-GLR_legacy_CellCount: (Legacy) Viability Assessment in CCTE's DevTox GLR-Endo Assay, Deisenroth Lab (AID 2284331); conditions: actives raise or lower the signal
# In short: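 Human pluripotent RUES2-GLR cells differentiated 48 h with two 24-h-interval exposures, 10-point 1 nM–200 uM series, 0.2% DMSO. Fixed nuclei counted by high-content imaging (5 fields/well); bidirectional fit vs DMSO, n≥4.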
# [11] = tested on: SRY-box transcription factor 17 (SOX17) Protein Expression, Deisenroth Lab, SOX17 (gene 64321); experiment: CCTE_Deisenroth_DEVTOX-GLR_legacy_Sox17: (Legacy) CCTE's DevTox GLR-Endo Assay Evaluation of SRY-box transcription factor 17 (SOX17) Protein Expression, Deisenroth Lab (AID 2284341); conditions: actives raise or lower the signal
# In short: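 RUES2-GLR human pluripotent cells differentiated toward endoderm for 48 h, dosed twice at 24 h intervals (1 nM–200 uM, 10 points). Imaging gives % SOX17+ cells (intensity >5x BMAD above pluripotent control median); bidirectional fit versus 0.2% DMSO.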
# [12] = tested on: SRY-box transcription factor 2 (SOX2) Protein Expression, Deisenroth Lab, SOX2 (gene 6657); experiment: CCTE_Deisenroth_DEVTOX-GLR_legacy_Sox2: (Legacy) CCTE's DevTox GLR-Endo Assay Evaluation of SRY-box transcription factor 2 (SOX2) Protein Expression, Deisenroth Lab (AID 2284346)
# In short: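 RUES2-GLR human pluripotent cells were differentiated for 48 h with two chemical doses 24 h apart, over 1 nM-200 uM. Sox2+ cells were those above 5x BMAD of the endoderm-control median; percent Sox2+ minus the 0.2% DMSO median was used, from n=4 replicates.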
# [13] = tested on: SRY-box transcription factor 2 (SOX2) Protein Expression, Deisenroth Lab, SOX2 (gene 6657); experiment: CCTE_Deisenroth_DEVTOX-GLR_Endo_SOX2: CCTE's DevTox GLR-Endo Assay Evaluation of SRY-box transcription factor 2 (SOX2) Protein Expression, Deisenroth Lab (AID 2284412; active means hit-call score of the fitted dose curve at least 0.9, where 1 is the maximum)
# In short: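 RUES2-GLR human pluripotent cells were seeded 24 h, then differentiated 48 h with two chemical exposures 24 h apart. Cells were fixed, nuclei stained and imaged by high-content microscopy. Endpoint is %SOX2+ cells over cell count, minus 0.2% DMSO control; 10-point series 1 nM–200 uM.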
# [14] = tested on: SRY-box transcription factor 17 (SOX17) Protein Expression, Deisenroth Lab, SOX17 (gene 64321); experiment: CCTE_Deisenroth_DEVTOX-GLR_Endo_SOX17: CCTE's DevTox GLR-Endo Assay Evaluation of SRY-box transcription factor 17 (SOX17) Protein Expression, Deisenroth Lab (AID 2284413)
# In short: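 RUES2-GLR human pluripotent cells were differentiated toward endoderm for 48 h and received two compound doses 24 h apart (1 nM - 200 uM, 10 points). High-content imaging of fixed cells gave the percent SOX17+ cells per cell count, expressed as percent change versus 0.2% DMSO.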
# [15] = tested on: Brachyury (BRA) Protein Expression, TBXT (gene 6862); experiment: CCTE_Deisenroth_DEVTOX-GLR_Endo_BRA: CCTE's DevTox GLR-Endo Assay Evaluation of Brachyury (BRA) Protein Expression, Deisenroth Lab (AID 2284417)
# In short: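 RUES2-GLR pluripotent cells differentiated 48 h with two chemical exposures 24 h apart, 10-point range 1 nM - 200 uM. Percentage of BRA+ cells per total count by high-content imaging, minus 0.2% DMSO control.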
# [16] = CCTE_Deisenroth_DEVTOX-GLR_Endo_CellCount: Viability Assessment in CCTE's DevTox GLR-Endo Assay, Deisenroth Lab (AID 2284420)
# In short: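 Measured 48 h after dosing: fluorescent nuclei counted by imaging in human RUES2-GLR cells under defined differentiation media, tested at 1 nM - 200 uM. Values are percent cell-count change relative to 0.2% DMSO.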
# [17] = tested on: SRY-box transcription factor 2 (SOX2) Protein Expression, Deisenroth Lab, SOX2 (gene 6657); experiment: CCTE_Deisenroth_DEVTOX-GLR_Pluri_SOX2: CCTE's DevTox GLR-Pluri Assay Evaluation of SRY-box transcription factor 2 (SOX2) Protein Expression, Deisenroth Lab (AID 2284428)
# In short: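 Percent SOX2+ RUES2-GLR cells, determined by fluorescence microscopy after 48 h and two 24-h-interval chemical exposures spanning 1 nM–200 uM, served as the endpoint. Values are expressed relative to 0.2% DMSO; total cell counts assessed viability.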
# [18] = tested on: Brachyury (BRA) Protein Expression, Deisenroth Lab, TBXT (gene 6862); experiment: CCTE_Deisenroth_DEVTOX-GLR_Pluri_BRA: CCTE's DevTox GLR-Pluri Assay Evaluation of Brachyury (BRA) Protein Expression, Deisenroth Lab (AID 2284429; active means hit-call score of the fitted dose curve at least 0.9, where 1 is the maximum)
# In short: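 RUES2-GLR human pluripotent cells differentiated 48 hours with two chemical exposures 24 hours apart, 10-point series 1 nM–200 uM. Fixed, nuclear-stained, imaged; endpoint is percent BRA+ cells minus 0.2% DMSO control.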
# [19] = CCTE_Deisenroth_DEVTOX-GLR_Pluri_CellCount: Viability Assessment in CCTE's DevTox GLR-Pluri Assay Evaluation of Total Cell Counts, Deisenroth Lab (AID 2284430)
# In short: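 RUES2-GLR human pluripotent cells, seeded 24 h, then differentiated 48 h with two chemical exposures 24 h apart; 10-point series 1 nM - 200 uM. Fixed, nuclear-stained, imaged (5 fields/well); nuclei count as % change vs 0.2% DMSO.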
# [20] = biological target: Estrogen receptor (Homo sapiens) (UniProt P03372); experiment: CCTE_Deisenroth_AIME_96WELL_LUC_Active: CCTE's 96-well Estrogen Receptor Transactivation Assay with AIME metabolic competence (ERTA luciferase; metabolism positive), Deisenroth Lab (AID 2284023; active means hit-call score of the fitted dose curve at least 0.9, where 1 is the maximum)
# Sequence of Estrogen receptor (Homo sapiens) (P03372 whole entry, looked up): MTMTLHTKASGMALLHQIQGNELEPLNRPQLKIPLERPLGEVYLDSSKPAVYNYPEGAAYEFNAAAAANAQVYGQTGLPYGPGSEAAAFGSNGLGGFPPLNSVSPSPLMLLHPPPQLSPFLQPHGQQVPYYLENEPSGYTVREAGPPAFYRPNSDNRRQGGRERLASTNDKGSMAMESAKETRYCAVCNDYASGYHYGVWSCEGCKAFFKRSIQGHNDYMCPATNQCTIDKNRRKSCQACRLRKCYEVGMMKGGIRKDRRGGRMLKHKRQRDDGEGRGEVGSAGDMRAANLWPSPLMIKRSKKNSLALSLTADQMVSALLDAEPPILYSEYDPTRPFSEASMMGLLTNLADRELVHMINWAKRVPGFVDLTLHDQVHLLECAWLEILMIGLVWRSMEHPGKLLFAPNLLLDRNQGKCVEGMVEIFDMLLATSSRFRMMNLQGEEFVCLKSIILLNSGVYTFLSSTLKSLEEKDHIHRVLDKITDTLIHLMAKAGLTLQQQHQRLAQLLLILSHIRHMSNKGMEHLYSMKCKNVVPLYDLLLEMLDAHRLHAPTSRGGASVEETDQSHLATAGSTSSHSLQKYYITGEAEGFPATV
# In short: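 Chemicals pre-incubated 2 h with alginate-immobilized phenobarbital/beta-naphthoflavone-induced male Sprague Dawley rat liver S9, then medium transferred to VM7Luc4E2 cells for 24 h luciferase read-out. 10-point series 0.002 - 200 uM; fitted relative to 17beta-estradiol.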
# [21] = biological target: Estrogen receptor (Homo sapiens) (UniProt P03372); experiment: CCTE_Deisenroth_AIME_96WELL_LUC_Inactive: CCTE's 96-well Estrogen Receptor Transactivation Assay without AIME metabolic competence (ERTA luciferase; metabolism negative), Deisenroth Lab (AID 2284025; active means hit-call score of the fitted dose curve at least 0.9, where 1 is the maximum)
# In short: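 VM7Luc4E2 breast cells, luciferase read 24 h after dosing with medium pre-incubated 2 h on alginate-water lids (metabolism negative). 10-point series 0.002–200 uM, single technical replicate, n≥4; fit relative to 17beta-estradiol.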
smiles,measurement,setting,value
CC/C(=C(\c1ccc(O)cc1)c1ccc(OCCN(C)C)cc1)c1ccccc1,AC50,[1],57.8 µM (active)
same,AC50,[2],57.6 µM (active)
Cc1ccccc1,outcome,[3],inactive
same,outcome,[4],inactive
same,outcome,[5],inactive
same,outcome,[6],inactive
same,outcome,[7],inactive
same,outcome,[8],inactive
Oc1cc(O)c2c(c1)O[C@H](c1ccc(O)c(O)c1)[C@@H](O)C2,outcome,[9],inactive
same,AC50,[10],167 µM (active)
same,AC50,[11],144 µM (active)
same,outcome,[12],inactive
same,outcome,[13],inactive
same,AC50,[14],146 µM (active)
same,AC50,[15],0.000133 µM (active)
same,AC50,[16],167 µM (active)
same,AC50,[17],5.13 µM (active)
same,AC50,[18],157 µM (active)
same,outcome,[19],inactive
C(#Cc1ccccc1)c1ccccc1,AC50,[20],32.3 µM (active)
same,AC50,[21],28.5 µM (active)
